For 96 compounds, inhibition results are on record in PubChem BioAssay AID463190 (Sanford-Burnham Center for Chemical Genomics, 2010).

What is called inhibition is the drop in the measured response relative to a control, in per cent.

SMILES strings stand for the structures. About 7,300 (2.2%) of roughly 330,000 compounds were called active. This excerpt belongs to a sample that is enriched for actives. Values without a mark were called inactive.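 Rule for the calls: active = inhibition of at least 40%; inactive = the rest.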

A short description of the assay: growth inhibition of tim10-1 ts yeast – luminescence, uHTS, primary screen (AID 463190).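 Note: mutant grown at 25 °C; 0% = DMSO wells with yeast and 100% = wells holding no yeast.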 As to conditions: S. cerevisiae tim10-1 ts strain growth, BacTiter-Glo, 24 h; at 20 µM; active compounds read high.
For `O=C(Nc1cc(S(=O)(=O)N2CCOCC2)ccc1Cl)c1cc(=O)c2ccccc2o1`, the inhibition was 19.5%.
As for `O=C(Cc1ccc(Cl)c(Cl)c1)Nc1ccc(SC(F)F)cc1`, the inhibition was 43.5% (active).
As to `N#CCc1ccc(OC(=O)c2cccnc2)cc1`, the inhibition is 19.6%.
Take `CC(C)CCNC(=O)c1ccc2c(Cl)c3c(nc2c1)CCC3`: the inhibition is 41% (active).
For the compound `CCCOc1ccc(Cc2c(Cl)nc(SC)nc2NC)cc1`, the inhibition is 35.5%.
Consider `CCCCSc1[nH]c(=O)c(C(=O)OCC)cc1C#N`, for which the inhibition is -14.3%.
Consider `CC(CNS(=O)(=O)c1ccc(Br)cc1)CN(C)C` (stereo unspecified), for which the inhibition is 6.17%.
In the case of `COc1ccc(N(CC(=O)N/N=C/c2cccs2)S(=O)(=O)c2ccc(OC)c(OC)c2)cc1`, the inhibition was 11.7%.
Regarding `Cc1ccc(Oc2cnn(-c3ccccc3)c(=O)c2Br)cc1`, the inhibition is 42.1% (active).
With `Nc1nc(-c2sc3nc4c(cc3c2N)CCCC4)nc(N2CCOCC2)n1`, the inhibition is 27.8%.
The value for `CCN(CC)Cc1csc2ccc(Br)cc12` was 7.29%; that for `CC(=O)c1ccc(NC(=O)c2ccc3c(Cl)c4c(nc3c2)CCCC4)cc1` was 13.3%.
`Cn1c(=O)c2c(nc(SCC(=O)Nc3ccccc3N3CCCCC3)n2C)n(C)c1=O`: the inhibition is -4.92%.
`CCc1ccc(S(=O)(=O)Nc2ccc(C)c(NS(C)(=O)=O)c2)cc1`: the inhibition was -0.664%.
For the compound `COc1ccc(CNC(=O)[C@@H]2CC=C[C@@H]3CCN(C4CC4)C(=O)[C@@H]32)cc1`, the inhibition was 6.25%.
As for `CC(=O)Cc1nsc(NC(=O)c2csc3c2CCCC3)n1`, the inhibition was 41.9% (active).
As for `COc1ccc(/C=C(\C#N)C(=O)OCC(=O)N(C)C2CCS(=O)(=O)C2)cc1` (stereo unspecified), the inhibition is -4.56%.
For `COCc1cc(=O)[nH]c(-c2ccc(C(F)(F)F)cc2)n1`, the inhibition was -4.56%.
As for `Cc1ccsc1-c1cc(C(=O)O)c2c(ccc3ccccc32)n1`, the inhibition is -20.7%.
With `Cn1ncc(Br)c1C(=O)NCc1cccs1`, the inhibition is 1.74%.
For `CCC(C(=O)OCC(=O)Nc1c(Cl)cc(Cl)cc1Cl)c1ccccc1` (stereo unspecified), the inhibition was 39.5%.
As for `CC1OC2C(OC1C)N(S(C)(=O)=O)CCN2S(C)(=O)=O` (stereo unspecified), the inhibition is 1.46%.
The value for `CCOC(=O)c1c(NC(=O)c2ccc(S(=O)(=O)N(C)CC3CCCO3)cc2)sc2c1CC(C)(C)NC2(C)C` (stereo unspecified) was 3.46%; that for `COc1ccccc1C1SCCN1C(=O)c1ccc([N+](=O)[O-])cc1` (stereo unspecified) was 41.9% (active); that for `N/C(=N\OC(=O)CCn1cccc(C(F)(F)F)c1=O)c1ccc(OC(F)(F)F)cc1` was -0.346%.
As to `CC1=C(C(N)=O)C(c2ccc(Br)cc2)n2ncnc2N1` (stereo unspecified), the inhibition is 10.7%.
Turning to `Cc1cc(C(C)(C)C)n2nc(C)c(-c3ccccc3)c2n1`, the inhibition was 8.46%.
The same measure for `COc1ccc2nc(N3CCN(C(=O)c4ccc([N+](=O)[O-])o4)CC3)sc2c1`: 42.2% (active); for `CCOc1cccc(=O)c2c(C)n(CC3CCCO3)c(C)c12` (stereo unspecified): 1.25%; for `CCC(C(=O)NC1CCCC1)N(C(=O)Cn1nnc(-c2ccc(C)o2)n1)c1ccc(OC)c(OC)c1` (stereo unspecified): 18.2%.
For the compound `Oc1c(Cl)cc(Cl)c(Cl)c1Cc1c(O)c(Cl)cc(Cl)c1Cl`, the inhibition was 91% (active).
On to `Brc1ccc(C2=CC(c3ccco3)n3ncnc3N2)cc1` (stereo unspecified), for which the inhibition is 48.2% (active).
The same measure for `O=C(CN1CCN(C(=S)NC2CCCC2)CC1)Nc1ccc(Oc2ccccc2)cc1`: 12.6%; for `COc1ccc(C(=O)Nc2cc(C)c(NC(=O)c3ccccc3OC)cn2)cc1`: -34.5%; for `Cc1cc(C(=O)Nc2c(C)nn(Cc3ccccc3)c2C)on1`: 1.72%.
Turning to `CC(C)CC(=O)NC(=S)Nc1cc(C(=O)O)ccc1Cl`, the inhibition is -9%.
As to `C/C(Cn1nnc2ccccc21)=N\OC(=O)c1cc(F)c(F)cc1Cl`, the inhibition was 37.4%.
In the case of `CC(C)(C)NC(=O)/C(=C/c1cccnc1)NC(=O)c1ccco1`, the inhibition is -15.4%.
Consider `CC(=O)c1cc(C#N)c(SCC(=O)Nc2nccs2)nc1C`, for which the inhibition was -56.3%.
Consider `CCCc1nnc(NC(=O)CCC(=O)NC2CC2)s1`, for which the inhibition is 10.7%.
`O=C(COc1ccc(-n2cnnn2)cc1)Nc1ccccc1Cl`: the inhibition was -7.79%.
Take `O=C(NC(Nc1nc2ccc([N+](=O)[O-])cc2s1)(C(F)(F)F)C(F)(F)F)c1ccccc1`: the inhibition is 85.4% (active).
`Cc1ccc(OCC(=O)Nn2cnc3ccccc32)cc1`: the inhibition is 1.81%.
Consider `COc1ccc(NS(=O)(=O)c2ccc3oc(SCC(N)=O)nc3c2)cc1`, for which the inhibition is 6.21%.
With `COc1ccc(CNC(=O)COc2ccccc2C(=O)c2cnn(-c3ccccc3)c2)cc1OC`, the inhibition is 4.14%.
The same measure for `COCCCN(C(=S)Nc1c(C)cc(C)cc1C)C(C)c1ccncc1` (stereo unspecified): 21.3%.
In the case of `C/C(=N/O)c1ccc(N2C(=O)C3C4C=CC(C3C2=O)C2C3C(=O)N(c5ccc(/C(C)=N/O)cc5)C(=O)C3C42)cc1` (stereo unspecified), the inhibition is 6.62%.
Turning to `Cc1ccc(S(=O)(=O)NC(C(=O)N2CCOCCOCCOCCOCC2)c2ccccc2)cc1` (stereo unspecified), the inhibition was 40.5% (active).
Consider `CC(C)c1ccc(S(=O)(=O)N2CCN(C(C)C(=O)NC3CCCC3)CC2)cc1` (stereo unspecified), for which the inhibition is 13.4%.
For the compound `COc1ccc(/C=C2\SC(=O)N(CCC(=O)NCCCn3ccnc3)C2=O)cc1`, the inhibition is 8.52%.
The value for `C=CCn1c(SCC(=O)Nc2ccc(NC(C)=O)cc2)nc2sc(C)c(C)c2c1=O` was 15.8%; that for `Cc1cccc(NC(=S)N2CCC(c3nc4ccccc4s3)CC2)c1` was 47% (active); that for `Cc1oc2cc([N+](=O)[O-])c(O)c([N+](=O)[O-])c2c1C(=O)c1ccc(Br)cc1` was 25%.
Take `O=C(COC(=O)c1ccc(S(=O)(=O)N2CCc3ccccc3C2)cc1)NC(=O)NCc1ccco1`: the inhibition is 0.504%.
Turning to `CC(C)(C)c1ccc(C(=O)NNC(=O)Cc2ccccc2)cc1`, the inhibition is -12.1%.
In the case of `CC1=CC(C)(C)Nc2ccc(OC(=O)CN3C(=O)C4CCCCC4C3=O)cc21` (stereo unspecified), the inhibition is 42.7% (active).
The value for `CNS(=O)(=O)c1cccc(C(=O)OCCCC(=O)c2ccccc2)c1` was 3.9%.
`COCCN(Cc1ccccc1)C(=O)Cc1ccc(S(=O)(=O)N2CCOCC2)s1`: the inhibition was 18.8%.
With `c1ccc2c(NCC3CCCO3)nc(-c3ccncc3)nc2c1` (stereo unspecified), the inhibition was 33.4%.
For the compound `CCOc1ccc(OCC)c(-c2c(=O)n(OCc3ccc(Cl)cc3)c3ccccc3[n+]2[O-])c1`, the inhibition is 26.2%.
For `O=C(NC1Cc2ccccc2C1)c1cc(COc2cccc(C(F)(F)F)c2)on1`, the inhibition is 18.4%.
The same measure for `CCOc1ccc2ccccc2c1/C=N/NC(=O)c1c(C)cc(C)[nH]c1=O`: 2.15%; for `CN1CCc2c(sc3c2c(NCc2ccco2)nc2nnnn23)C1`: 21.9%; for `CCOC(=O)Cc1csc(SCC(=O)Nc2ccc(C)cc2F)n1`: 18.9%.
For the compound `CCCCC[C@H]1CN(C2CCCCC2)C(=O)[C@@H]1CC(=O)NCc1ccc(OC)cc1`, the inhibition is 17.9%.
As to `COc1ccc(NC(=O)CNC(=O)Cc2ccccc2)cc1OC`, the inhibition was -6.35%.
For the compound `O=C(NN1CCOCC1)c1cccc(F)c1`, the inhibition is -9.56%.
The value for `C=CCNC(=O)COC(=O)c1ccccc1C(=O)N(C)C1CCCCC1` was 16.1%.
Regarding `OC1CCCN(c2ncnc3c2nnn3Cc2c(F)cccc2Cl)C1` (stereo unspecified), the inhibition was 14.9%.
Turning to `COc1ccc(CNC(=O)C2(CC3CC(c4ccccc4)=NO3)CCN(C(=O)c3cccc(O)c3)CC2)cc1` (stereo unspecified), the inhibition is 2.25%.
Take `Cc1ccc(S(=O)(=O)N(Cc2cccc([N+](=O)[O-])c2)C(=O)N2CCN(C)CC2)cc1`: the inhibition was 26.5%.
With `COc1ccc(N2CCN(c3ccc([N+](=O)[O-])cc3Cl)CC2)cc1`, the inhibition is -1.93%.
As for `NS(=O)(=O)c1ccc(NC(=S)Nc2ccc(Br)c(Cl)c2)cc1`, the inhibition is 55.7% (active).
The same measure for `O=C(NCCN1C(=O)S/C(=C\c2cccnc2)C1=O)c1ccc(S(=O)(=O)N2CCCC2)cc1`: 18.6%; for `CCOC(=O)c1c(-c2ccccc2)oc2ccc(OCC(N)=O)cc12`: 18.7%.
Regarding `CC1(C)CC(=O)C(C=NCCN2CCN(C(=S)Nc3cccc(Cl)c3)CC2)=C(O)C1`, the inhibition is 6.34%.
Take `CCc1nc(C)cn1S(=O)(=O)c1cc([N+](=O)[O-])ccc1Cl`: the inhibition was 53.6% (active).
Turning to `O=C(CNC(=O)c1cccs1)N/N=C/c1cccc(Br)c1`, the inhibition is 22%.
For the compound `CCOC(=O)CSc1nc2c(c(=O)n(C)c(=O)n2C)n1Cc1ccccc1F`, the inhibition was 10.3%.
Consider `Cc1cc(/C=C(/C#N)C(=O)Nc2ccc(Cl)cc2)c(C)n1-c1cccnc1`, for which the inhibition was 20.6%.
With `Cc1ccc(C(=O)NNC(=O)CSc2nnc3ccccn23)cc1`, the inhibition is 4.3%.
The value for `S=C(NCc1ccco1)NCc1ccccc1Cl` was 28.9%.
With `N/C(=N\OC(=O)c1ccc([N+](=O)[O-])cc1)c1ccccn1`, the inhibition is 37.6%.
`Cc1ccc(C(=O)NC2CCN(C(=O)Nc3ccccc3Cl)CC2)cc1`: the inhibition is -3.39%.
The same measure for `O=S(=O)(Nc1cc(Cl)ccc1N1CCOCC1)c1ccccc1Cl`: 12%; for `CN1C(=O)C2(OCCCO2)c2cc(Cl)ccc21`: -14.9%.
On to `Nc1cccc(-c2cc(-c3ccccc3)nc(-c3cccc(N)c3)n2)c1`, for which the inhibition was 26.4%.
Regarding `CC(=O)c1ccc(Cc2ncc(C(F)(F)F)cc2Cl)s1`, the inhibition was 3.28%.
With `N#Cc1ccc(CSc2nnc(-c3ccccn3)n2-c2ccc(Cl)cc2)cc1`, the inhibition is 40% (active).
In the case of `O=C(c1cccc(Cl)c1)N1CCN(Cc2ccccc2)CC1`, the inhibition is -7.29%.
Turning to `CCOc1ccc(C(c2c(C)[nH][nH]c2=O)c2c(C)[nH][nH]c2=O)cc1OCC`, the inhibition was 45.9% (active).
`Cc1cccc(NC(=O)c2ccc3ccccc3n2)n1`: the inhibition was 27.1%.
Consider `COc1ccccc1OCC(=O)O/N=C(\N)c1ccccn1`, for which the inhibition is 22.7%.
For the compound `COc1ccc(S(=O)(=O)/N=C2\C=C(NS(=O)(=O)c3ccccc3)C(=O)c3ccccc32)cc1`, the inhibition is 31.1%.
As for `O=C(NC1(C(F)(F)F)NC(=O)N(Cc2cccnc2)C1=O)c1ccccc1Cl` (stereo unspecified), the inhibition is 9.72%.
With `CCOC(=O)c1ccccc1N1C(=O)C2Sc3[nH]c(=O)sc3C(/C=C/c3ccccc3)C2C1=O` (stereo unspecified), the inhibition is 40.6% (active).
